Records with an inconclusive call do not appear. Some compounds were tested as several samples or in several runs, with calls that do not always agree. A number with no mark means an inactive call. Calls of active or inactive are those of the source. Unless noted, the call rests on the fitted dose curve; in most records, active means well fitted curve in the direction sought with a large enough effect; inconclusive means small, poorly fitted or top-dose-only effect, or another doubt; inactive means no such curve, though single readings can be large; an effect the other way counts as inactive or inconclusive.

This note sets out measurements from PubChem BioAssay (NCATS).

Assay [1] concerns the target ATP-dependent 6-phosphofructokinase (Trypanosoma brucei brucei) (UniProt O15648). Kind of assay: qHTS Assay to Find Inhibitors of T. brucei phosphofructokinase: hit validation (AID 492961).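 Further: luminescence reports ADP formed as PFK phosphorylates fructose-6-phosphate with ATP; on the % scale 0 is the no-effect control and ±100 the full control effect.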 Summed up:
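PFK 1.25 nM, F6P 0.5 mM, ATP 0.1 mM, MgCl2 5 mM, 0.1 M TEA pH 8.0, Tween20 0.01%, BSA 0.1%; 45 min RT. ADP-Glo two-step detection, luminescence. qHTS titration; curve fitting with curve-class categorization.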
Background: Quantitative high-throughput screening tests each substance at several concentrations.

The target in assay [2] is Luciferin 4-monooxygenase (Photinus pyralis) (UniProt P08659). Kind of assay: Biochemical firefly luciferase enzyme assay for NPC (AID 624030).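 Further: purified P. pyralis luciferase at 10 nM with luciferin and ATP substrate; 0% = DMSO and -100% = full luciferase inhibition by PTC124 control; nearly all actives have a fitted effect of over 70% in size.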 In outline:
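Counter-screen for direct inhibition of the luciferase enzyme by approved-drug library compounds, run at 10 nM enzyme in 50 mM Tris acetate (final). Luminescence was read within 5 min of enzyme-buffer addition and normalized to PTC124 versus DMSO (0%).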

Assay [3] can be described thus: S16 Schwann cell PMP22 intronic element beta-lactamase assay (AID 624044; calls by dose curve; further: nearly all actives have a fitted effect of over 15% in size; further: potency means the concentration at half of the fitted maximal effect;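 on ratio activity, negative = inhibition: 0% = DMSO and -100% = potassium clavulanate positive control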). The following applies: S16 rat Schwann cells, PMP22 element beta-lactamase FRET, 24 h. Summed up:
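Rat S16 Schwann cells with beta-Lac driven by a PMP22 intronic element, compound-treated 24 h at 37 °C. LiveBLAzer FRET B/G read: 460 nm normalized to potassium clavulanate vs DMSO; 535 nm FRET as viability; concentration-effect curves classified.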

Assay [4] in a line: qHTS profiling for inhibitors of Plasmodium falciparum proliferation (AID 504749). Further: nearly all actives have a fitted effect of over 60% in size. Further: potency means the concentration at half of the fitted maximal effect.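 On activity, negative = inhibition: 0% = DMSO vehicle and full inhibition = artemisinin control.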 Particulars: P. falciparum in erythrocytes, SYBR Green DNA, 72 h, at 28.7 µM (top of the series). In outline: (§1)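 P. falciparum-infected erythrocytes (0.3% parasitemia, 2.5% hematocrit final) were exposed to compounds for 72 h at 37 C in 5% CO2, then lysed with SYBR Green buffer overnight at room temperature; parasite DNA fluorescence was normalized to artemisinin and DMSO controls.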

Another assay relates to CP185. Described as above. Particulars: P. falciparum in erythrocytes, SYBR Green DNA, 72 h; series mostly up to 28.7 µM. Summed up: as §1
For the next assay, the system named is CP192. Described as above. Particulars: P. falciparum in erythrocytes, SYBR Green DNA, 72 h; series mostly up to 28.7 µM. In outline:
as §1

For a further assay, the system named is CP211. Described as above. Particulars: P. falciparum in erythrocytes, SYBR Green DNA, 72 h; series mostly up to 28.7 µM. Summed up: as §1
A further assay relates to CP238. Described as above. Particulars: P. falciparum in erythrocytes, SYBR Green DNA, 72 h; series mostly up to 28.7 µM. In outline: as §1
The test system of another assay is CP262. The assay is described as above. Particulars: P. falciparum in erythrocytes, SYBR Green DNA, 72 h; series mostly up to 28.7 µM. In outline: as §1
Another assay relates to CP269. The assay is described as above. Particulars: P. falciparum in erythrocytes, SYBR Green DNA, 72 h; series mostly up to 28.7 µM. Summed up: as §1
The test system of another assay is CP286. The description is as above. The following applies: P. falciparum in erythrocytes, SYBR Green DNA, 72 h; series mostly up to 28.7 µM. Summed up: as §1
The next assay deals with CP305. Described as above. Particulars: P. falciparum in erythrocytes, SYBR Green DNA, 72 h; series mostly up to 28.7 µM. Summed up:
as §1

In the next assay the test system is CP315. Described as above. The following applies: P. falciparum in erythrocytes, SYBR Green DNA, 72 h; series mostly up to 28.7 µM. In outline:
as §1

The next assay concerns CP325. The assay is described as above. The following applies: P. falciparum in erythrocytes, SYBR Green DNA, 72 h; series mostly up to 28.7 µM. Summed up:
as §1

Another assay relates to Dd2. Described as above. Particulars: P. falciparum in erythrocytes, SYBR Green DNA, 72 h; series mostly up to 28.7 µM. Summed up:
as §1

The next assay relates to FAB9. Described as above. The following applies: P. falciparum in erythrocytes, SYBR Green DNA, 72 h; series mostly up to 28.7 µM. In outline:
as §1

The next assay deals with HB3. Described as above. Particulars: P. falciparum in erythrocytes, SYBR Green DNA, 72 h; series mostly up to 28.7 µM. In outline:
as §1

The test system of a further assay is JCK. The description is as above. Particulars: P. falciparum in erythrocytes, SYBR Green DNA, 72 h; series mostly up to 28.7 µM. In outline:
as §1

In another assay the test system is N140. Described as above. The following applies: P. falciparum in erythrocytes, SYBR Green DNA, 72 h; series mostly up to 28.7 µM. In outline:
as §1

For another assay, the system named is PC49. The assay is described as above. Particulars: P. falciparum in erythrocytes, SYBR Green DNA, 72 h; series mostly up to 28.7 µM. In outline: as §1
The mark [5] stands for this setting: ratio activity, negative = inhibition: at 38.3 µM (top of the series).

Sequence of ATP-dependent 6-phosphofructokinase (Trypanosoma brucei brucei) (O15648 whole entry, looked up): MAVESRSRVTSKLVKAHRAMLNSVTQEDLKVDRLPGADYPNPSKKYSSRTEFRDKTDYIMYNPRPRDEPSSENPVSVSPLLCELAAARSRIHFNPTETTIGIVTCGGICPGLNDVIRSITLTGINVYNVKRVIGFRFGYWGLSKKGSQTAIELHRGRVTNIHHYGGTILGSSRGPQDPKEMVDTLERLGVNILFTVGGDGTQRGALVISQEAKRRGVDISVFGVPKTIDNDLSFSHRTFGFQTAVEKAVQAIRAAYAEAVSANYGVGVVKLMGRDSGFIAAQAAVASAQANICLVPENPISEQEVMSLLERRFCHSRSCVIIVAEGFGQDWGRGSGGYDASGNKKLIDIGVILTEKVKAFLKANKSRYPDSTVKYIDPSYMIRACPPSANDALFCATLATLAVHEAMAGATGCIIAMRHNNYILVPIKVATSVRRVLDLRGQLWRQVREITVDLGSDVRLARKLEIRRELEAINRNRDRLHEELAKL
Sequence of Luciferin 4-monooxygenase (Photinus pyralis) (P08659 whole entry, looked up): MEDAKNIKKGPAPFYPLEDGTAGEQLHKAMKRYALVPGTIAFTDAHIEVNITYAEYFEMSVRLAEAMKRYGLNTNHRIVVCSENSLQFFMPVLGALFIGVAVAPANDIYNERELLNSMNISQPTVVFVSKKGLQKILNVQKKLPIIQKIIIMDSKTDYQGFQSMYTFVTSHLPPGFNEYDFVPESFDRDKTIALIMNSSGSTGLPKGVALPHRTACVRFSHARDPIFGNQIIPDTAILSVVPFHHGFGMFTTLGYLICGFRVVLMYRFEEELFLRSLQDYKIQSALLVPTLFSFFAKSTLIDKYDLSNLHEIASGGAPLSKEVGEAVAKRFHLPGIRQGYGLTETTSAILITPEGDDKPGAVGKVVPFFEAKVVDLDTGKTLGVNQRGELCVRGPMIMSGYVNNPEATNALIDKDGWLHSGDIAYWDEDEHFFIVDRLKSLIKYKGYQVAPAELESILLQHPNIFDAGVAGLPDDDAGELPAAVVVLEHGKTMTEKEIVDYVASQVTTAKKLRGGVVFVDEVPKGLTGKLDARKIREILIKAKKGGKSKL

`CC1(C)SC2[C@@H](N=CN3CCCCCC3)C(=O)N2[C@H]1C(=O)O` (stereo partly drawn): the Potency result (in assay [1]; in [2]; in assay [3] (setting [5]); in the assay on CP185; with CP192; in the assay with CP211) was “inactive” throughout. In addition, the Potency entry with CP238, with CP262, in the assay with CP269, in the assay on CP286, with CP305 and in the assay with CP315 was “inactive” each time. For the same molecule, the Potency result in the assay with CP325, in the assay on Dd2, in the assay on FAB9, in the assay on HB3, with JCK and with N140 was “inactive” in each case. Further, in the assay on PC49, the Potency result is “inactive”. Further, the activity, negative = inhibition in [4] (parasite line A) was 0.0196%; in [4] (parasite line B), -13%.

In the case of `CNC1CCc2cc(OC)c(OC)c(OC)c2-c2ccc(OC)c(=O)cc21` (stereo not drawn), the Potency entry (in assay [1]; in assay [2]; in the assay with CP185; in the assay on CP192; with CP211; with CP238) was “inactive” throughout. For the same molecule, the Potency result with CP262, in the assay with CP269, with CP286, in the assay with CP305, in the assay on CP315 and in the assay with CP325 was “inactive” in each case. In addition, the Potency entry in the assay on FAB9, in the assay on HB3, in the assay with JCK, with N140 and in the assay on PC49 was “inactive” each time. The Potency in assay [3] (setting [5]) is 0.178 µM (active). For the same molecule, the activity, negative = inhibition in [4] (parasite line A) is -5.32%; in [4] (parasite line B), 0.292%.

`OCC(O)C(O)C(O)C(O)CO` (stereo not drawn): the Potency result (in assay [1]; in assay [2]; in the assay with CP185; in the assay on CP192; in the assay with CP211; in the assay on CP238) was “inactive” in each case. The Potency entry in the assay with CP262, with CP269, in the assay on CP286, in the assay with CP305, in the assay on CP315 and in the assay with CP325 was “inactive” in each case. For the same molecule, the Potency entry in the assay on Dd2, in the assay with FAB9, in the assay with HB3, with JCK, in the assay with N140 and in the assay with PC49 was “inactive” each time. In addition, the ratio activity, negative = inhibition was -3.36% in [3] (at 38.3 µM (top of the series)) and 1.06% (active) in assay [3] (setting [5]). In assay [4] (parasite line B), the activity, negative = inhibition is 7.82%.

In the case of `CCC1OC(=O)C[C@H](O)C(C)[C@@H](O[C@@H]2OC(C)C(O)C(N(C)C)C2O)C(CCN2CC(C)CC(C)C2)CC(C)C(=O)/C=C/C(C)=C\[C@@H]1COC1OC(C)C(O)C(OC)C1OC` (stereo partly drawn), the Potency entry (in assay [1]; in assay [2]; in the assay on FAB9; with HB3) was “inactive” in each case. Moreover, in [4] (parasite line A), the activity, negative = inhibition was -29.2%. Moreover, the Potency is 5.62 µM (active) in the assay on CP286, 3.98 µM (active) in the assay on Dd2 and 10 µM (active) in the assay on N140.

In the case of `CCC(C)C(N)C(=O)O` (stereo not drawn), the Potency result (in assay [1]; in [2]; in the assay with CP185; in the assay on CP192; in the assay with CP211; in the assay on CP238) was “inactive” throughout. The Potency entry with CP262, with CP269, with CP286, in the assay on CP305, in the assay with CP315 and in the assay on CP325 was “inactive” throughout. Moreover, the Potency entry with Dd2, with FAB9, in the assay on HB3, in the assay on JCK, in the assay with N140 and in the assay with PC49 was “inactive” throughout. The activity, negative = inhibition in [4] (parasite line B) is -1.6%.

`CC(C)CCCC(C)C1CC(=O)C2=C3CCC4CC(O)CCC4(C)C3CCC21C` (stereo not drawn): the Potency entry (in assay [1]; in [2]; in assay [3] (setting [5]); in the assay on CP185; in the assay with CP192; with CP211) was “inactive” in each case. Besides, the Potency result in the assay on CP238, in the assay on CP262, in the assay on CP269, in the assay with CP305, in the assay with CP315 and with CP325 was “inactive” in each case. Also, the Potency result in the assay on FAB9, in the assay on JCK, in the assay with N140 and in the assay on PC49 was “inactive” throughout. Besides, the activity, negative = inhibition in [4] (parasite line A) was 4.35%; in assay [4] (parasite line B) it was -0.553%. Besides, the Potency in the assay with Dd2 is 12.6 µM (active).
